An excerpt weighted towards active compounds, which were near 19% of everything screened.
Cycloheximide cs: counter-screen hit for Shiga toxin inhibitors, cycloheximide. cell reporter, cycloheximide protein synthesis inhibition counterscreen. max response, %. 12% of 300,000 active. AID 2314; in the data active = max response mostly above about 13%, no sharp cut-off; inactive = mostly below about 14%; note: read at 38.3 µM for the half of the compounds with a filed dose
Marburg entry inh: inhibitors of Marburg virus binding or cell entry; Marburg virus pseudotyped entry inhibition, cell reporter; Potency, µM (series often up to 37.8 µM), actives largely listed as inhibitors; 1.8% of 300,000 active; calls by dose curve; tested in HEK293 cells
Pf growth 96h: P. falciparum growth inhibition at 96 hours. P. falciparum luciferase reporter growth, 96 h. Potency, µM (highest dose often 28.7 µM), most hits filed as inhibitors. 6.9% of 320,000 active. AID 504834
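P. falciparum expressing integrated firefly luciferase grown in erythrocytes (2% hematocrit, 0.05% parasitemia final) with compounds for 96 hours at 37 C, 5% CO2. Growth inhibition read as loss of luminescence after adding luciferase detection reagent.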
Pf growth 48h: P. falciparum growth inhibition at 48 hours (one generation); P. falciparum luciferase growth in erythrocytes, 48 h; Potency, µM (doses to about 28.7 µM), most hits filed as inhibitors; 5.9% of 310,000 active; AID 504832
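First compound was added to culture medium, then infected red cells at 0.1% parasitemia and 2% hematocrit (final). After incubation at 37 C under 5% CO2, luciferase detection reagent was dispensed and light output recorded.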
LASV entry inh: inhibitors of Lassa virus binding or cell entry. 1.2% of 300,000 active. Lassa virus pseudotype entry inhibition, cell reporter. Potency, µM (top dose mostly 37.9 µM), actives largely listed as inhibitors. AID 540256; calls by dose curve; tested in HEK293 cells; note: nearly all actives have a fitted effect of over 50% in size
Shiga toxin inh: inhibitors of Shiga toxin in Vero cells. inhibition, % at 38.7 µM. AID 2315. Vero cells, Shiga toxin protein synthesis inhibition reporter. 9.2% of 290,000 active; in the data active = inhibition mostly above about 28%, no sharp cut-off; inactive = mostly below about 43%
Hits are given with their value; n = inactive; u = inconclusive; x = no result given; + = active, no number; [ ] = remark or other dose. Unless noted, calls come from the whole dose curve; as a rule, active = well fitted inhibition curve with a large enough effect; inconclusive = small, poorly fitted or top-dose-only effect, or another doubt; inactive = no such curve, though single readings can be large or run the other way.

SMILES | Cycloheximide cs | Marburg entry inh | Pf growth 96h | Pf growth 48h | LASV entry inh | Shiga toxin inh
O=C(CNC(=O)c1cccs1)N/N=C/c1ccc(O)cc1O | n | n | u | n | n | n
COCCNC(=S)Nc1cccc2cnccc12 | n | u | n | n | n | n
COCc1c(Br)c(C)nc(OCC(=O)N/N=C/c2ccc(C)o2)c1C#N | n | x | u | u | x | n
Cc1cc(C)c2nc(N3CCCC(C(=O)NCCN4CCOCC4)C3)sc2c1 (stereo unspecified) | 36 | n | n | n | u | 46
CCC(=O)Nc1ccccc1C(=O)OCC(=O)c1ccc2ccccc2c1 | n | u | x | n | n | n
CC(=O)NN1C(=O)c2ccccc2NC1c1cccc([N+](=O)[O-])c1 (stereo unspecified) | n | n | n | n[0.00184 µM] | n | n
Cc1nnc(NC(=O)c2cc3ccccc3o2)s1 | 25 | n | n | n | n | 67
Cc1cc(C(=O)OCC(=O)c2ccc(Br)s2)no1 | n | n | u | n | n | n
O=C1CC(N2CCN(c3nc4ccccc4s3)CC2)C(=O)N1c1ccc(F)cc1 (stereo unspecified) | n | n | u | n | n | n
COc1ccc(Cl)cc1NC(=S)N1CCC(c2ccc(C)cc2)C1 (stereo unspecified) | n | n | n | u | n | n
COc1cc(C(CCN2CCCC(C)C2)c2c(OC)cc(OC)c3c2OC(=O)CC3c2ccc(N(C)C)cc2)cc(OC)c1OC (stereo unspecified) | n | x | 10µM | 9.3µM | x | n
Cc1cccc(COc2ccc(/C=N/NC(=O)c3nnn(-c4nonc4N)c3COc3ccc(F)cc3)cc2)c1 | 16 | x | n | n | x | n
CCOC(=O)c1c(NC(=O)c2ccc(S(=O)(=O)N(CC(C)C)CC(C)C)cc2)sc2c1CCN(C(=O)OCC)C2 | x | x | x | x | n | x
CCc1ccc(C(=O)/C=C/Nc2ccc(S(=O)(=O)Nc3onc(C)c3C)cc2)cc1 | 50 | n | n | n | n | 92
Cc1cc(Cl)c(S(=O)(=O)NCc2cccnc2)cc1OCC(=O)NC1CCCCC1 | n | n | u | x | n | n
COC(=O)c1ccc(C2C(C(=O)c3cc4ccccc4o3)=C(O)C(=O)N2c2cc(C)on2)cc1 (stereo unspecified) | n | n | 7.38µM | 9.28µM | n | n
CCC(C)N(C(=O)COC(=O)c1nc2nc(C)cc(C)n2n1)C1CCS(=O)(=O)C1 (stereo unspecified) | x | u | n | n | n | x
O=c1c2c3c(sc2nc2n1CCCCC2)C(O)CCC3 (stereo unspecified) | 55 | u | u | n | n | 70
CCOC(=O)c1ccc(NC(=O)Nc2ccccn2)cc1 | 24 | n | u | n | n | 61
CN(C)CCN(C(=O)/C=C/c1cccs1)c1nc2ccc(F)cc2s1 | n | u | 10.4µM | n | u | n
COc1cccc(CNCc2ccco2)c1O | n | n | 12µM | n | n | n
O=C(COc1ccc2ccccc2c1)Nc1ccncc1 | 27 | n | u | n | n | 27
O=C(NC1CCCC1)C(c1ccncc1)N(C(=O)c1csnn1)c1ccc(F)cc1 (stereo unspecified) | n | u | n | n | n | n
CCN(CC(=O)Nc1c(F)cccc1F)C(=O)/C=C/c1c(C)nn(-c2ccc(F)cc2)c1C | x | n | n | u | n | x
Cc1ccc(C2C(C=Nc3c(C)n(C)n(-c4ccccc4)c3=O)=C(c3ccccc3)Oc3ccccc32)cc1 (stereo unspecified) | n | u | 4.1µM | 8.3µM | n | n
SMILES | Cycloheximide cs | Marburg entry inh | Pf growth 96h | Pf growth 48h | LASV entry inh | Shiga toxin inh
Cc1ccc(N2CC(C(=O)Nc3nccs3)CC2=O)cc1Cl (stereo unspecified) | n | n | n | x | n | n
O=C(CCSCCC(=O)NN=Cc1ccccc1)NN=Cc1ccccc1 | x | n | x | x | n | x
CC(=O)c1cccc(NC(=S)NCc2ccccc2)c1 | n | n | n | n | n | n
Cc1ccc2c(CN3CCCc4ccccc43)cc(=O)oc2c1C | 27 | u | n | u | u | n
Cc1oc2ncnc(N3CCOCC3)c2c1C(=O)NCc1ccc(Cl)cc1 | x | x | x | x | n | x
CCOC(=O)N1CCN(C(=O)COc2ccc3ccccc3c2Br)CC1 | n | x | 13µM | n | x | n
NC(N)=NN=C(/C=C/c1ccc([N+](=O)[O-])o1)/C=C/c1ccc([N+](=O)[O-])o1 | x | x | 3µM | 2.4µM | x | x
N/C(=N\OC(=O)CC1CCCCC1)c1ccc(Br)cc1 | n | n | u | n | n | n
FC(F)(F)c1cnc(C(c2ccccn2)c2ncn[nH]2)c(Cl)c1 (stereo unspecified) | n | u | u | 12µM | u | n
Cc1ccc(NC(=O)C2CCN(c3cnccn3)CC2)cc1 | n | x | u | n | x | n
CN(C)c1ccc2c(c1)Sc1cc(N(C)C)ccc1N2C(=O)c1ccccc1 | n | u | 1.65µM | 3.7µM | n | n
O=c1[nH]n2c(=O)c3c([nH]c2c1N=Nc1cccc(C(F)(F)F)c1)CCCC3 | n | n | u | 13.1µM | n | n
NS(=O)(=O)c1ccc(N/N=C/c2cn(-c3ccccc3)nc2-c2cccs2)c([N+](=O)[O-])c1 | n | 10µM | 3.3µM | 1.5µM | u | n
O=C(N/N=C/c1ccco1)c1cc(C2CC2)[nH]n1 | 35.2 | n | n | n | n | 117.8
CC1Cc2cc(/C(O)=C3/C(=O)C(=O)N(Cc4ccco4)C3c3cccs3)ccc2O1 (stereo unspecified) | 45.8 | n | n | n | n | 86.7
O=[N+]([O-])c1ccc(N2CCN(c3cccc(Cl)c3)CC2)cn1 | n | 8.91µM | n | n | u | n
CN(C)c1ccc(C2N(c3ccc(Cl)cc3)C(=O)C3CCCN32)cc1 (stereo unspecified) | n | x | n | x | x | n
Cc1cccc(-c2cc(C(=O)N3CCCc4ccccc43)c3ccccc3n2)c1 | 22 | u | u | 8.3µM | n | n
COc1ccc([C@H]2CC(=O)C=C(c3cccc(Br)c3)C2)cc1 | x | x | n | u | x | x
CSCCC(NS(=O)(=O)c1ccc2c(c1)OCCO2)C(=O)N(C)Cc1ccc(C)cc1 (stereo unspecified) | n | n | u | u | n | n
COc1ccc(NS(=O)(=O)c2cccc(C(=O)NCC(c3ccc(OC)cc3)N3CCCC3)c2)cc1 (stereo unspecified) | x | u | 7.38µM | 6.57µM | n | x
O=[N+]([O-])c1ccc(-c2cnc(SC(c3ccccc3)c3ccccc3)[nH]2)cc1 | n | u | 7.4µM | u | 3.5µM | n
COc1ccc(-c2nnc(SCc3nc4ccccc4s3)n2C(C)C)cc1 | 28 | n | x | u | n | 86
Cc1ccc(CC(=O)Nc2cccnc2)cc1 | n | x | n | n[5.75 µM] | x | n
CCOC(=O)c1c(C)nc2c(C)cccn12 | n | n | x | n | n | n
SMILES | Cycloheximide cs | Marburg entry inh | Pf growth 96h | Pf growth 48h | LASV entry inh | Shiga toxin inh
COc1cccc(CN2CC(C(=O)NCCn3cccn3)CCC2=O)c1 (stereo unspecified) | n | n | u | n | n | n
Cn1c(=O)[nH]c(=O)c2c1nc(NCCCO)n2Cc1ccc(F)cc1 | n | n | n | n | n | 79
CCCn1c(C)cc(C=O)c1C | n | u | u | n | n | n
COc1ccc(-c2csc(NC(=O)C3CCCO3)n2)cc1 (stereo unspecified) | 43 | n | n | n | u | 82
N=c1c2c(ncn1Cc1ccco1)Oc1cc(O)ccc1C2c1ccccc1 (stereo unspecified) | n | x | u | 12µM | x | n
COc1cccc(C(=O)NCCCNC(=O)c2cccc(OC)c2)c1 | n | n | n | n | u | x
CCCCSc1nnc2c(n1)[nH]c1ccccc12 | 46.1 | u | n | n | u | 127.8
CCOC(=O)N1CCN(C(=O)/C(=C/c2ccc(F)cc2)NC(=O)c2ccccc2)CC1 | n | n | 3.29µM | n | n | n
